About 1,400 (78%) of roughly 1,800 compounds were called active. Roughly 2% stayed inconclusive and do not appear here.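 How the source made its calls: active means fitted curve crossing a set activation limit at or below the highest valid dose tested; inconclusive means flat fit at 30 to 70% activation, or poor fit; inactive means the rest, including signal decreases.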 The set was probably picked from earlier hits. Not all results are given here. Measured potencies and affinities stand elsewhere.
Assay: blockers of NLG process in reporter cells – D54 ERlucT cells, luminescence, cherry-picks, dose response (AID 624491);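 further: signal gain reflects blocked N-linked glycosylation of a luciferase reporter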
Details: D54 ERlucT glycosylation luciferase reporter, 24 h, 100% = twice neutral-control luminescence; series mostly up to 19.5 µM

Activation (NLG inhibition), inactive:
CCN(CC)Cc1cc(Nc2c3ccccc3nc3c4ccccc4n(C)c23)cc(CN(CC)CC)c1O
CCOC(=O)c1c(C)[nH]c(-c2csc(N)n2)c1C
CCOC(=O)c1[nH]c(C)c(C(=O)Nc2cc(Cl)ccc2C)c1C
CCOC(=O)c1[nH]c(COC(=O)CCOc2ccccc2OC)c(C(=O)OCC)c1C
CCN(CC)c1ccc(C(=O)n2cnc3ccccc32)cc1
CC(=O)N1c2ccccc2C(=O)C1N(C)c1ccc(C)cc1 (centres undefined)
COCCNc1nc(-c2ccccc2CO)c2sc(-c3ccccc3)cc2n1
CCOC(=O)c1ccc(-n2cccc2/C=C2\NC(=O)NC2=O)cc1
O=C(N/N=C\c1cccnc1)c1cc(-c2ccccc2)nc2c(Cl)cccc12
O=C(/C=C/c1ccc([N+](=O)[O-])s1)N1CCCCC1
CCN(c1ccccc1)S(=O)(=O)c1ccc(C(=O)NC2CCN(Cc3ccccc3)CC2)cc1
Cc1nnc2n(c1=O)N=C(c1ccc(Cl)cc1)CS2
O=C(CN1C2=NCCCN2c2ccccc21)c1ccc([N+](=O)[O-])cc1
CC(C)(C)S(=O)N1Cc2cc(C(=O)NCC(F)(F)F)nc(-c3cccc(-c4cccc(F)c4)c3)c2[C@@H]1CCO (some centres undefined)
Cc1cnc(C(=O)OCC(=O)NC2CCCCCCC2)cn1
Cc1ccc(-c2nn(-c3ccccc3)cc2NC(=O)CCl)cc1
COc1ccccc1NC(=O)Cn1nnc(-c2ccccc2NC(=O)c2ccco2)n1
CCc1cccc(NC(=O)CN2C(=O)NC3(CCCCCCC3)C2=O)c1
O=C(CN1C(=O)NC2(CCCCC2)C1=O)Nc1ccc2c(c1)CCC2
Cc1ccc(C)c(N2CCN(S(=O)(=O)c3ccc(-c4ccc(=O)[nH]n4)o3)CC2)c1
Cn1cnc([N+](=O)[O-])c1Oc1ccc2ccccc2c1
CCn1c(=O)cc(C(=O)OC)sc1=Nc1ccc(F)c(F)c1
O=C1c2cccc3c([N+](=O)[O-])ccc(c23)C(=O)N1CC1CCCO1 (centres undefined)
O=c1cc(-c2ccccc2)[nH]n1-c1nc2ccccc2[nH]1
Nc1cc2c(cc1Br)-c1c(C(=O)O)cccc1C2O (centres undefined)
CO/N=C/c1ccc(OC)c(Oc2nc(OC)cc(OC)n2)c1
O=C(COc1ccc(/C=N/NC(=O)c2cc3ccccc3o2)cc1Br)Nc1ccccc1
CCCCCC[n+]1ccccc1/C=C/c1ccc(N(C)C)cc1
CCC1=Nc2cc(C(=O)NCc3ccco3)ccc2Sc2ccc(Cl)cc21

From PubChem BioAssay AID624491 (Broad Institute, 2012)
